Here are results for 40 compounds from PubChem BioAssay (Tox21).

Structures are written as SMILES. Inconclusive results are not listed. The source made the active and inactive calls. Calls come from the whole dose curve; as a rule, active = well fitted cell-killing curve with a large enough effect in the repeat runs; inconclusive = weak or mixed curves, or effect the other way; inactive = no such curve, though single readings can be large or run the other way.
% is set by controls: 0 for no effect and ±100 for the full control effect; potency is the fitted concentration of half-maximal effect.

This test is described as follows: Caspase-3/7 induction in CHO-K1 cells by small molecules, qHTS cell viability counter screen (AID 1346979). Note: nearly all actives have a fitted effect of over 35% in size. To be noted: CellTiter-Fluor fluorescence, 17 h; series mostly up to 92.4 µM; activity change, negative = cytotoxicity: at the top concentration. From the text: National Center for Advancing Translational Sciences [NCATS]
NIH Chemical Genomics Center [NCGC]
U.S. Environmental Protection Agency [EPA]
National Institutes of Environmental Health Sciences [NIEHS]
National Toxicology Program [NTP]
U.S. Food and Drug Administration [FDA]
Apoptosis is a process of programmed cell death and plays a central role in the development of multicellular organisms. It is a highly regulated process and induces cell death by activating caspases, which are the members of cysteine aspartic acid-specific protease (caspase) family. Caspases involved in apoptosis are classified by their mechanism of action as initiator caspases (caspase-2, -8, -9 and -10) and executioner caspases (caspase-3, -6, and -7). Inhibition of apoptosis results in number of cancers, autoimmune diseases, inflammatory diseases and viral infection. To identify small molecule compounds that induce apoptosis, a homogeneous, luminescent Caspase-Glo 3/7 assay was used. Wild type CHO-K1 cells were used to screen Tox21 libraries for identifying caspase-3/7 activity inducers. Also cytotoxicity of the compounds was tested in parallel by measuring the cell viability using CellTiter-Fluor assay system in the same wells.
Tox21 Assay Protocol Summary:
CHO-K1 cells were dispensed at 1,500 per well in 5uL of culture medium into white solid bottom 1536-well plates (Corning Life Sciences, Corning, NY) using a Multidrop Combi (Thermo Scientific, Waltham, MA) dispenser. The assay plates were incubated at 37 C and 5% CO2 for 5hr, and then 23nL of compounds dissolved in DMSO and positive control were transferred using a Pintool station (Wako, San Diego, CA). The assay plates were incubated at 37C and 5% CO2 for 17hr. For cytotoxicity read, after 16hr incubation at 37C, 1uL CellTiter-Fluor reagent (Promega Corporation, Madison, WI) was added to each well of the assay plates using Flying Reagent Dispenser (FRD, Aurora Discovery, San Diego, CA). After 1hr incubation at 37C and 5% CO2, the fluorescence signal was quantified using a ViewLux plate reader (PerkinElmer, Shelton, CT).
On to `CCCCCCCCCCCCCCCCCC(=O)OCC(CC)CCCC` (stereo not given), for which the “activity change, negative = cytotoxicity” value is 2.19% (inactive).

Turning to `Cc1cc([N+](=O)[O-])ccc1N`, the Potency was 53.8 µM (active). In the case of `CC(C)OC(=O)c1ccccc1C(=O)OC(C)C`, the “activity change, negative = cytotoxicity” value is 6.47% (inactive). In the case of `CCCCCCCCCCCCCCN(C)C`, the activity change, negative = cytotoxicity is 2.75% [at 19 µM] (inactive).

Turning to `Cc1cc(CCCOc2c(C)cc(-c3noc(C(F)(F)F)n3)cc2C)on1`, the “activity change, negative = cytotoxicity” value is -11% [at 42.5 µM] (inactive). In the case of `CCN(CC)CCNC(=O)c1cc(Cl)c(N)cc1OC`, the “activity change, negative = cytotoxicity” value is 6.56% [at 42.5 µM] (inactive).

With `NC(=O)CCCCC(N)=O`, the “activity change, negative = cytotoxicity” value was -0.093% (inactive). Same read-out and setting: with `SCCc1cnccn1` the figure was -0.129% (inactive). As for `COc1cc(NCc2ccc3nc(N)nc(N)c3c2C)cc(OC)c1OC`, the Potency was 26.6 µM (active). In the case of `c1ccc(CCCc2ccncc2)cc1`, the “activity change, negative = cytotoxicity” value was -7.52% (inactive). As to `O=[N+]([O-])c1ccc2ncccc2c1`, the “activity change, negative = cytotoxicity” value was -1.75% (inactive).

`C=Cc1ccc(OC(C)=O)cc1`: the “activity change, negative = cytotoxicity” value is -0.875% (inactive).

As for `CC1=CC[C@@]23C[C@@H]1C(C)(C)[C@@H]2CC[C@H]3C`, the “activity change, negative = cytotoxicity” value is -2.31% (inactive). Take `C=CC(=O)NC(C)C`: the “activity change, negative = cytotoxicity” value is 4.07% (inactive).

For the compound `O=C(O)CCC(=O)c1ccc(-c2ccccc2)cc1`, the “activity change, negative = cytotoxicity” value was -0.216% [at 42.5 µM] (inactive). `c1ccc2sc(SSc3nc4ccccc4s3)nc2c1`: the activity change, negative = cytotoxicity is 8.61% [at 19 µM] (inactive). Take `Cc1c[nH]c2ccccc12`: the “activity change, negative = cytotoxicity” value is -2.89% [at 42.5 µM] (inactive).

`COc1ccc2nc(S(=O)Cc3ncc(C)c(OC)c3C)[nH]c2c1` (stereo not given): the Potency was 67.8 µM (active).

`Cc1cccc2sc(N)nc12`: the “activity change, negative = cytotoxicity” value is 5.04% (inactive).

With `CC1CCCO1` (stereo not given), the “activity change, negative = cytotoxicity” value is 8.76% (inactive). `CC(=O)c1ccc[nH]1`: the “activity change, negative = cytotoxicity” value was 1.52% (inactive). Turning to `C=C(C)c1ccccc1`, the “activity change, negative = cytotoxicity” value is 1.36% (inactive). In the case of `CCOCCC(=O)OCC`, the “activity change, negative = cytotoxicity” value is 5.49% (inactive). Same read-out and setting: with `CS(=O)(=O)c1ccc([C@@H](C[C@H]2CCC(=O)C2)C(=O)Nc2cnccn2)cc1Cl` the figure was -0.627% (inactive). Consider `CCN(CC)c1ccc(C(=C2C=CC(=[N+](CC)CC)C=C2)c2ccc(S(=O)(=O)O)cc2S(=O)(=O)[O-])cc1`, for which the Potency is 15.4 µM (active). On to `O=C(C(=O)c1ccco1)c1ccco1`, for which the “activity change, negative = cytotoxicity” value is 4.23% (inactive). On to `CC(CN(CCN(CC(C)OCCO)CC(C)OCCO)CC(C)OCCO)OCCO` (stereo not given), for which the “activity change, negative = cytotoxicity” value is -2.43% (inactive).

For the compound `O=C1[C@@H]2[C@H]3CC[C@H](C3)[C@@H]2C(=O)N1CCCCN1CCN(c2ncccn2)CC1`, the “activity change, negative = cytotoxicity” value is 6.86% [at 42.5 µM] (inactive).

For the compound `CC[C@@H](CO)NCCN[C@@H](CC)CO`, the “activity change, negative = cytotoxicity” value is 6.56% [at 42.5 µM] (inactive). Same read-out and setting: the same measure for `Cc1ccc(N(CC2=NCCN2)c2cccc(O)c2)cc1`: -3.05% [at 42.5 µM] (inactive); for `Cc1ccc(S(=O)(=O)NC(=O)NC2CCCCC2)cc1`: 3.24% [at 42.5 µM] (inactive); for `CC(C)CC(O)CC(C)C`: 3.15% (inactive). In the case of `COc1ccc(C2C(=O)c3ccccc3C2=O)cc1`, the “activity change, negative = cytotoxicity” value is 0.658% [at 42.5 µM] (inactive). Same read-out and setting: the same measure for `O=S(=O)(O)CO`: 4.84% (inactive); for `CCOc1ncc(F)c(=O)[nH]1`: 12.7% [at 42.5 µM] (inactive). The same measure, in the same setting: the same measure for `CCN(CC)CCOC(=O)C(c1ccccc1)c1ccccc1`: 2.17% [at 42.5 µM] (inactive).

Consider `CCN(CC)C(=O)/C(C#N)=C/c1cc(O)c(O)c([N+](=O)[O-])c1`, for which the Potency was 26.6 µM (active). `CCCCCCCCCCCCCOC(=O)CCSCCC(=O)OCCCCCCCCCCCCC`: the activity change, negative = cytotoxicity is 0.0364% [at 19 µM] (inactive). The same measure, in the same setting: the same measure for `CC(=O)N[C@@H](Cc1ccc(O)cc1)C(=O)O`: 8.25% [at 42.5 µM] (inactive); for `CC(=O)NCCO`: 0.762% (inactive).
